Here are results for nine molecules from PubChem BioAssay (Tox21).

Assay [1] can be described thus: qHTS assay to identify small molecule antagonists of the estrogen receptor alpha (ER-alpha) signaling pathway using the BG1 cell line in the presence of 0.1 nM 17-beta-estradiol - cell viability counter screen (AID 1259241). Also: nearly all actives have a fitted effect of over 40% in size. The method, boiled down:
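Live-cell protease activity (CellTiter-Fluor fluorescence, 30 min) was read in the same wells after VM7Luc4E2 cells had been exposed to compounds with 0.1 nM 17beta-estradiol for 22 hr at 37C.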
For orientation: Quantitative high-throughput screening tests each substance at several concentrations.

Assay [2] can be described thus: qHTS assay to identify small molecule antagonists of the androgen receptor (AR) signaling pathway using the MDA cell line in the presence of 0.5 nM R1881 - cell viability counter screen (AID 1259242). Also: nearly all actives have a fitted effect of over 45% in size. The method in brief:
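Cells seeded at 3,000/well and allowed 5 hr at 37C, 0% CO2 before compound transfer and R1881 (0.5 nM final) addition; 16 hr later, live-cell protease fluorescence indicated cytotoxicity.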

Assay [3] in a line: qHTS assay to identify small molecule phospholipidosis (PLD) inducers (AID 1259344; active = well fitted curve in the direction sought with a large enough effect; an effect the other way counts as inactive or inconclusive). The method in brief:
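Read-out is LipidTOX Red fluorescence (ex 595/em 615) imaged in HepG2 cells after 24 h compound exposure at 37 C, with Hoechst nuclear counterstain (ex 352/em 461) allowing per-cell normalisation.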

The nature of assay [4]: qHTS assay to identify small molecule HDAC inhibitors (AID 1259364).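 Also: wild-type HCT-116 cells with endogenous class I/II HDAC activity; top concentration of the series differs between compounds; nearly all actives have a fitted effect of over 45% in size.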 The method, boiled down: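 HCT-116 wt cells, 1,500/well, overnight attach. Compounds (DMSO) 2 h, 37 °C. HDAC-Glo I/II, 30 min RT. Luminescence.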
Assay [5] is described as follows: qHTS assay to identify small molecule HDAC inhibitors - cell viability counter screen (AID 1259365). Also: series mostly up to about 92 µM; nearly all actives have a fitted effect of over 50% in size. The method in brief: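 HCT-116 (wild type), 1,500 cells/well, overnight 37C/5% CO2; compound in DMSO 2hr; CellTiter-Glo 30min RT; luminescence read.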
The nature of assay [6]: qHTS assay to identify small molecule agonists of the sonic hedgehog signaling (Shh) pathway - cell viability counter screen (AID 1259366). Also: nearly all actives have a fitted effect of over 50% in size. The method in brief:
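CellTiter-Fluor fluorescence read-out, 1 hr at 37C, added after 23hr compound exposure. Cells: 3T3 Gli1-Luc, an NIH/3T3 clone with stably integrated Gli1-Luc reporter, plated 4hr before compound.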

Assay [7] can be described thus: qHTS assay to identify small molecule antagonists of the sonic hedgehog signaling (Shh) pathway - cell viability counter screen (AID 1259367). Also: nearly all actives have a fitted effect of over 55% in size. The method, boiled down: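 Fluorescence read-out (CellTiter-Fluor, 1 hr at 37C) taken after 23 hr compound treatment of 3T3 Gli1-Luc cells stimulated with conditioned medium. Cells were seeded at 2,000 per well and pre-incubated 4 hr.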

Assay [8] is described as follows: qHTS assay to identify small molecule agonists of the sonic hedgehog signaling (Shh) pathway (AID 1259368; calls by dose curve;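 also: NIH/3T3-derived 3T3Gli1-Luc cells carrying a stable Gli1-driven firefly luciferase reporter; series mostly up to about 92 µM; nearly all actives have a fitted effect of over 15% in size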). The method, boiled down:
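Following a 24 hr incubation with DMSO-dissolved compounds at 37 C, 5% CO2, Gli1-Luc NIH/3T3-derived cells received luciferase reagent for 30 min at room temperature prior to luminescence measurement.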

Assay [9] in a line: qHTS assay to identify small molecule antagonists of the sonic hedgehog signaling (Shh) pathway (AID 1259369; calls by dose curve; also: nearly all actives have a fitted effect of over 45% in size). The method, boiled down:
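Read-out is luminescence from a firefly luciferase gene controlled by the Gli1 response element, in 3T3Gli1-Luc cells pre-incubated 4hr then exposed to compounds and conditioned medium for 24hr.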

The target in assay [10] is Estrogen receptor beta (Homo sapiens) (UniProt Q92731). The assay is described as follows: qHTS assay to identify small molecule agonists of the estrogen receptor beta (ER-beta) signaling pathway (AID 1259377; active = well fitted activation curve with a large enough effect in the signal ratio in the repeat runs, not every such curve was filed as active; the % refers to the signal ratio). The method, boiled down:
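Beta-lactamase reporter readout: fluorescence of LiveBLAzer B/G FRET substrate after 2 h at room temperature, following 16 h compound treatment of ER-beta-UAS-bla HEK293T cells at 37C in 2% charcoal-stripped FBS medium.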

For assay [11] the target is unchanged. The assay is described as follows: qHTS assay to identify small molecule antagonists of the estrogen receptor beta (ER-beta) signaling pathway (AID 1259378; active = well fitted inhibition curve with a large enough effect in the signal ratio in the repeat runs, not every such curve was filed as active; the % refers to the signal ratio). The method in brief:
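ER-beta-UAS-bla HEK293T cells in 2% charcoal-stripped FBS medium treated with compound plus 1nM final 17-beta-estradiol for 16 hr at 37C. Beta-lactamase reporter read by FRET substrate fluorescence after 2 hours at room temperature.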

A short description of assay [12]: qHTS assay to identify small molecule agonists of the androgen receptor (AR) signaling pathway in the presence of an antagonist - cell viability counter screen (AID 1259379).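 Also: MDA-kb2 human breast cancer cells carrying an MMTV luciferase reporter; series mostly up to about 92 µM; nearly all actives have a fitted effect of over 25% in size.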 The method, boiled down: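 Each compound was tested at 15 concentrations on MDA-kb2 cells in the presence of 3.0uM nilutamide. Viability was measured by CellTiter-Fluor fluorescence after a 16 hr incubation at 37C in a CO2-free atmosphere.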

Assay [13] can be described thus: qHTS assay to identify small molecule agonists of the estrogen receptor beta (ER-beta) signaling pathway - cell viability counter screen (AID 1259380). Also: nearly all actives have a fitted effect of over 30% in size. Also: potency is read from the fitted curve at half-maximal effect. The method in brief: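 Compounds dissolved in DMSO were pin-transferred onto ER-beta-UAS-bla HEK293T cells that had settled 6 hr, and exposure ran 16 hr at 37C. Following the reporter read, CellTiter-Glo luminescence after 30 min at room temperature indicated cytotoxicity.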

The nature of assay [14]: qHTS assay to identify small molecule antagonists of the estrogen receptor beta (ER-beta) signaling pathway - cell viability counter screen (AID 1259382). Also: series mostly up to about 92 µM; nearly all actives have a fitted effect of over 55% in size. The method, boiled down:
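CellTiter-Glo ATP luminescence measured after the LiveBLAzer read in the same wells; ER-beta-UAS-bla HEK293T cells, 16 hr compound treatment with 1nM 17-beta-estradiol agonist at 37C, 5% CO2.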

The nature of assay [15]: qHTS assay to identify small molecule agonists or antagonists of the thyroid stimulating hormone receptor (TSHR) signaling pathway - wild type cell line counter screen (AID 1259384; calls by dose curve). The method, boiled down: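 Wild-type Hek293 cells, 800/well, 18 h at 37C, then compound with Ro20-1724 for 30 min RT. cAMP by HTRF (cAMP-d2/anti-cAMP cryptate), 1 h RT, fluorescence read. 15 concentrations, triplicates.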

Assay [16] concerns the target Thyrotropin receptor (Homo sapiens) (UniProt P16473). The assay is described as follows: qHTS assay to identify small molecule antagonists of the thyroid stimulating hormone receptor (TSHR) signaling pathway (AID 1259385; calls by dose curve; also: nearly all actives have a fitted effect of over 20% in size). The method, boiled down:
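TSHR-HEK293 cells (800/well) plated 18 h, then compounds with Ro20-1724 and TSH at 1.5 ng/mL final, 30 min at room temperature. cAMP quantified by HTRF (cAMP-d2/anti-cAMP-cryptate, 1 h); 15 concentrations in triplicate.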

For assay [17], the target named is Estrogen receptor (Homo sapiens) (UniProt P03372). The assay is described as follows: qHTS assay to identify small molecule agonists of the estrogen receptor alpha (ER-alpha) signaling pathway in the presence of an antagonist (AID 1259383; calls by dose curve; also: top concentration of the series differs between compounds; nearly all actives have a fitted effect of over 15% in size). The method, boiled down: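 Luminescent ERE-luciferase reporter, VM7Luc4E2 cells (endogenous ER-alpha); 10.0nM ICI-182,780 final; 15-point compound titration; 22hr at 37C; ONE-Glo, 30min RT.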
Sequence of Estrogen receptor (Homo sapiens) (P03372 whole entry, looked up): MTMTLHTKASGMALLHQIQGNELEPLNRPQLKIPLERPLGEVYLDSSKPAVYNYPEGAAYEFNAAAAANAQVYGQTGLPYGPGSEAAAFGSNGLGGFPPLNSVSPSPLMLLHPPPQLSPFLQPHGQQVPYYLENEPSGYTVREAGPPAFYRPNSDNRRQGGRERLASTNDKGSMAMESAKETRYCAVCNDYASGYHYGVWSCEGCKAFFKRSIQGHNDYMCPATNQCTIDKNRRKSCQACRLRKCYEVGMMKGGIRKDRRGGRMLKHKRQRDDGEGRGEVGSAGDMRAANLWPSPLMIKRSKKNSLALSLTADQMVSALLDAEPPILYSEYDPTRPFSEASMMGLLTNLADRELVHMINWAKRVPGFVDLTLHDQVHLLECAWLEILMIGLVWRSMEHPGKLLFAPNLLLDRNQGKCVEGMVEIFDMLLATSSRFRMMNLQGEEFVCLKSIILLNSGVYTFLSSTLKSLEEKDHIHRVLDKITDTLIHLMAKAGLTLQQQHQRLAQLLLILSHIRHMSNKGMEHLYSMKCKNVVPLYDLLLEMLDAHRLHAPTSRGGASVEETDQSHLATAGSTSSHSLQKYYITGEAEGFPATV

Unmarked numbers belong to inactive results. Results filed as inconclusive are left out. Calls of active or inactive are those of the source. Unless noted, calls follow the shape of the dose curve; as a rule, active = well fitted curve in the direction sought with a large enough effect in the repeat runs; inconclusive = weak or mixed curves; inactive = no such curve, though single readings can be large; an effect the other way counts as inactive or inconclusive.

Sequence of Estrogen receptor beta (Homo sapiens) (Q92731 whole entry, looked up): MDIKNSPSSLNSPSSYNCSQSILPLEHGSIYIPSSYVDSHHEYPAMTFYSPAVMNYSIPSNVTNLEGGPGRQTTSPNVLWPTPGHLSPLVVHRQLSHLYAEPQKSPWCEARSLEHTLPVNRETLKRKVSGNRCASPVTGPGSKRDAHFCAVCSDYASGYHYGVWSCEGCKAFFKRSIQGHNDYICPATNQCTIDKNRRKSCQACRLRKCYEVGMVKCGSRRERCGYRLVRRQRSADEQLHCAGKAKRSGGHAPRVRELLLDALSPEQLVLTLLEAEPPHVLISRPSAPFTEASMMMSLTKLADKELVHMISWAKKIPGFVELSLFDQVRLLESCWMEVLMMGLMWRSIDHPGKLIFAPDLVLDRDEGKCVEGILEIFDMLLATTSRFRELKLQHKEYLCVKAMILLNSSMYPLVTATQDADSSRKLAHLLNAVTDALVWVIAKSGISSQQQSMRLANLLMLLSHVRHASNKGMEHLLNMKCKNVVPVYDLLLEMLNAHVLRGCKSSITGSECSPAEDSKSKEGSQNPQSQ
Sequence of Thyrotropin receptor (Homo sapiens) (P16473 whole entry, looked up): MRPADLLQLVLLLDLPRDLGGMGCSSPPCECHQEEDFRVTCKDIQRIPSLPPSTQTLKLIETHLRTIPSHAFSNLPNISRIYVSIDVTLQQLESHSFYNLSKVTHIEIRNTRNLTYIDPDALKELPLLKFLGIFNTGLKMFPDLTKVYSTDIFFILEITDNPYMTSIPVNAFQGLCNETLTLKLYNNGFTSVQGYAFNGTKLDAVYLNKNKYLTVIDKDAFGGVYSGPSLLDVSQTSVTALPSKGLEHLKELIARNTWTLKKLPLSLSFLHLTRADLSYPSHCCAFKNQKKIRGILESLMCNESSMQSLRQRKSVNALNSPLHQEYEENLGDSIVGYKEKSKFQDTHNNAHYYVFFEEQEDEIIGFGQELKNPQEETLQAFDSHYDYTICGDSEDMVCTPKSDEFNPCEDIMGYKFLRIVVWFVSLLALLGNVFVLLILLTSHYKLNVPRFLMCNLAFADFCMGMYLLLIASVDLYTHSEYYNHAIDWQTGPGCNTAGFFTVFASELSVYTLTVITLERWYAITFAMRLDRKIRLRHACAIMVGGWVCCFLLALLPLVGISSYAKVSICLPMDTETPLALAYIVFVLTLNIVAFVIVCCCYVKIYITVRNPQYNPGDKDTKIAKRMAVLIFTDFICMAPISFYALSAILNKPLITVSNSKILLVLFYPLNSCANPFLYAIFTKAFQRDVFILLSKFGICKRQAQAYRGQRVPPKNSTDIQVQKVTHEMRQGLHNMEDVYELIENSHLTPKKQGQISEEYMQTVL

Take `Cc1cccc(C)c1NC(=O)CN1CCCC1`: the Potency entry in [1], in assay [2], in [3], in assay [4], in assay [6] and in assay [7] was “inactive” each time. For the same molecule, the Potency entry in assay [8], in assay [9], in [10], in assay [11], in [12] and in assay [13] was “inactive” each time. In addition, the Potency result in assay [14] and in assay [16] was “inactive” in each case. The outcome in [5] and in [15] was inactive.
As for `CC(C)(O)C(=O)O`, the Potency entry in [1], in [2], in assay [4], in assay [6], in assay [7] and in assay [8] was “inactive” in each case. Besides, the Potency entry in [9], in assay [10], in assay [11], in assay [13] and in assay [14] was “inactive” in each case. Moreover, the call in assay [5] was inactive.
Turning to `CCCCC(CC)COCCC#N` (stereo not given), the Potency entry in assay [1], in assay [2], in assay [4], in assay [6], in assay [7] and in [8] was “inactive” each time. In addition, the Potency entry in assay [9], in [12], in assay [13], in assay [14] and in [16] was “inactive” in each case. The outcome in assay [5] and in assay [15] was inactive.
Consider `C=C(C)C(=O)OCCCCCCCCCCOC(=O)C(=C)C`, for which the Potency result in assay [1], in assay [2], in [4], in [6], in [7] and in assay [8] was “inactive” each time. Moreover, the Potency result in assay [9], in assay [10], in assay [11], in assay [12], in assay [13] and in assay [14] was “inactive” throughout. Besides, the Potency entry in assay [16] is “inactive”. The molecule was called inactive in assay [5] and in [15].
For the molecule `CCCCCCCCNC`, the Potency result in assay [1], in assay [2], in assay [4], in assay [6], in assay [7] and in assay [8] was “inactive” each time. In addition, the Potency entry in assay [9], in assay [10], in assay [11], in [12], in assay [13] and in assay [14] was “inactive” in each case. In addition, in assay [16], the Potency result was “inactive”. In addition, the molecule was classed as inactive in [5].
Turning to `C/C=C1\[C@H]2C=C(C)C[C@]1(N)c1ccc(=O)[nH]c1C2`, the Potency entry in assay [1], in assay [2], in assay [3], in assay [4], in assay [6] and in assay [7] was “inactive” each time. The Potency entry in assay [8], in assay [9], in assay [10], in assay [11], in [12] and in assay [13] was “inactive” each time. In addition, the Potency result in assay [14] and in assay [16] was “inactive” in each case. The molecule was classed as inactive in assay [5] and in [15].
`Sc1nc(S)nc(S)n1`: the Potency result in assay [1], in assay [2], in assay [4], in assay [6], in [7] and in assay [8] was “inactive” in each case. In addition, the Potency result in assay [9], in [10], in assay [12], in [13], in assay [14] and in [16] was “inactive” in each case. For the same molecule, the molecule was called inactive in [5] and in assay [15].
In the case of `Cc1nc2sccn2c(=O)c1CCN1CCC(=C(c2ccc(F)cc2)c2ccc(F)cc2)CC1`, the Potency result in assay [1], in assay [2], in assay [4], in [6], in assay [7] and in assay [8] was “inactive” throughout. The Potency result in [10], in [12] and in assay [17] was “inactive” each time. In addition, in assay [5], the molecule was classed as inactive. Besides, the Potency in assay [13] is 13.3 µM (active).
For the molecule `C[Si](C)(C)O[Si](C)(C)O[Si](C)(C)C`, the Potency result in assay [1], in assay [2], in assay [4], in assay [6], in [7] and in assay [8] was “inactive” in each case. Further, the Potency result in assay [9], in [10], in [11], in assay [12], in assay [14] and in assay [16] was “inactive” in each case. The result in assay [5] and in assay [15] was inactive.
